Assays:
[1] = target: T1, Inhibitor of nuclear factor kappa-B kinase subunit epsilon (Homo sapiens) (UniProt Q14164); conditions: at 1 µM;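 further: reported values are averaged percent inhibition figures against human IKKε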
T1 sequence (whole entry): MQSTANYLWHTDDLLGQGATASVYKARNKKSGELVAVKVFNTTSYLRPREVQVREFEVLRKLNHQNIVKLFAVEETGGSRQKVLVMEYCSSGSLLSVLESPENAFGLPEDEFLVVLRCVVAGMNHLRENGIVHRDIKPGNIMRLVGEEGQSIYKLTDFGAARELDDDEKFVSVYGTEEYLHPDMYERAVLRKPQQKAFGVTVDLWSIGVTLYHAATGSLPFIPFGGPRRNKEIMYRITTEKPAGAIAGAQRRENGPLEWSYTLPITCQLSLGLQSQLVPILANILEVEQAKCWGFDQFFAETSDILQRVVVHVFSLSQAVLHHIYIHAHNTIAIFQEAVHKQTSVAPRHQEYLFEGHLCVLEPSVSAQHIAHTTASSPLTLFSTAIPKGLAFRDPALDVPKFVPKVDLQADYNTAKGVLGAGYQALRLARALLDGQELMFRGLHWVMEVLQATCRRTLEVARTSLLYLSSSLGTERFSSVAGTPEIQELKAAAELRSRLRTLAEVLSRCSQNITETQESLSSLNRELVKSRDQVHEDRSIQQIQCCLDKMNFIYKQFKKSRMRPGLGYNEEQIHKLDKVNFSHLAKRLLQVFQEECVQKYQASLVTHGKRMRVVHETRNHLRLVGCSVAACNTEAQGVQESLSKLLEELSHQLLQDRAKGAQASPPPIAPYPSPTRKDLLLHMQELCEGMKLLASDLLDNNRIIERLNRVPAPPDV

[2] = target: T2, Serine/threonine-protein kinase Nek1 (Homo sapiens) (UniProt Q96PY6); conditions: at 0.1 µM
T2 sequence (whole entry): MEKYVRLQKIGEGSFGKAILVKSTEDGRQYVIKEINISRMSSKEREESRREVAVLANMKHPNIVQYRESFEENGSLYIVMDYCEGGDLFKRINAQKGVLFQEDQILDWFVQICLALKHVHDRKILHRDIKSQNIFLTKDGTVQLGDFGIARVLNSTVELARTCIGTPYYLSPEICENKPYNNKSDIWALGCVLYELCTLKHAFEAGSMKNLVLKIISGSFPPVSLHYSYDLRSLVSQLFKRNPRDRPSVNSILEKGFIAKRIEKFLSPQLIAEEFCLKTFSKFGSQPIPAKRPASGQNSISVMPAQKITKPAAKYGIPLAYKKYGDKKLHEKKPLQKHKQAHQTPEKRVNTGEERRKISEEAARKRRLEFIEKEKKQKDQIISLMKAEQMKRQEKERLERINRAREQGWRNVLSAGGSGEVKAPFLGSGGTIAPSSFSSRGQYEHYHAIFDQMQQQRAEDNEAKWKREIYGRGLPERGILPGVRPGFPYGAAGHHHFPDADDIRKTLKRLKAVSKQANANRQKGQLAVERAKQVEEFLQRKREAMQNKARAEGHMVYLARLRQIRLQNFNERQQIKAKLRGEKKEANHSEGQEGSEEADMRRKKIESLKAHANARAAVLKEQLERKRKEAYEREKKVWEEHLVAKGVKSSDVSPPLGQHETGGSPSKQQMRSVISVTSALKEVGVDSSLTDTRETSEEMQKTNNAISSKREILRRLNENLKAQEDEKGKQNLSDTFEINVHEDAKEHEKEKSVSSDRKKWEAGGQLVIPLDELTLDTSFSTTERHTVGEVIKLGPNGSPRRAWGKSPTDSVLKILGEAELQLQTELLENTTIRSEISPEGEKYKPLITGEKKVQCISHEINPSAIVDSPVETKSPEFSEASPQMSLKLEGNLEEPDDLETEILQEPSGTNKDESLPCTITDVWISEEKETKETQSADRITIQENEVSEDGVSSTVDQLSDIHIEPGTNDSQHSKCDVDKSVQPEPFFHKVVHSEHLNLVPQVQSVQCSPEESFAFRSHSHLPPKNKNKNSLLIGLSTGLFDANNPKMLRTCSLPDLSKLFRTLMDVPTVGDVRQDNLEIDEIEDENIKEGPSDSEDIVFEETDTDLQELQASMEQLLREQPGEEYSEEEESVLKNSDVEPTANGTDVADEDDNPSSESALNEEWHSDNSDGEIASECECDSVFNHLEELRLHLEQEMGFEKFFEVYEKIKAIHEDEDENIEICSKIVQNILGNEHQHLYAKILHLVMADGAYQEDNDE

[3] = target: T2, Serine/threonine-protein kinase Nek1 (Homo sapiens); conditions: at 1 µM
[4] = target: T3, Serine/threonine-protein kinase Nek2 (Homo sapiens) (UniProt P51955); conditions: at 0.1 µM
T3 sequence (whole entry): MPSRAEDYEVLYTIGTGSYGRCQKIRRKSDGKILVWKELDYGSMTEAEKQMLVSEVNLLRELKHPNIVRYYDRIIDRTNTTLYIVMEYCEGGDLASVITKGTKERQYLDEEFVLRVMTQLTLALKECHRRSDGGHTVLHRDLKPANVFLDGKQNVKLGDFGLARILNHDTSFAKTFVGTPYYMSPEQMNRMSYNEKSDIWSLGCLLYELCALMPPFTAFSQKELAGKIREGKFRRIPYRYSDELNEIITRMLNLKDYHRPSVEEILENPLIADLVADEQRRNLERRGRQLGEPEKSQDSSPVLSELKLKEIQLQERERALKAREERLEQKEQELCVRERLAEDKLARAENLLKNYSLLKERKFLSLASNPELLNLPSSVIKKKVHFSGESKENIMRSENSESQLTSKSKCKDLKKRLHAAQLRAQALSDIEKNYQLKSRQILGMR

[5] = target: T3, Serine/threonine-protein kinase Nek2 (Homo sapiens); conditions: at 1 µM
[6] = target: Serine/threonine-protein kinase Nek6 (Homo sapiens) (UniProt Q9HC98); conditions: at 0.1 µM
[7] = target: Serine/threonine-protein kinase Nek6 (Homo sapiens) (UniProt Q9HC98); conditions: at 1 µM
[8] = target: Serine/threonine-protein kinase Nek7 (Homo sapiens) (UniProt Q8TDX7); conditions: at 0.1 µM
[9] = target: Serine/threonine-protein kinase Nek7 (Homo sapiens) (UniProt Q8TDX7); conditions: at 1 µM
[10] = target: T4, Serine/threonine-protein kinase Nek9 (Homo sapiens) (UniProt Q8TD19); conditions: at 0.1 µM;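 further: reported value is the mean percent inhibition of NEK9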
T4 sequence (whole entry): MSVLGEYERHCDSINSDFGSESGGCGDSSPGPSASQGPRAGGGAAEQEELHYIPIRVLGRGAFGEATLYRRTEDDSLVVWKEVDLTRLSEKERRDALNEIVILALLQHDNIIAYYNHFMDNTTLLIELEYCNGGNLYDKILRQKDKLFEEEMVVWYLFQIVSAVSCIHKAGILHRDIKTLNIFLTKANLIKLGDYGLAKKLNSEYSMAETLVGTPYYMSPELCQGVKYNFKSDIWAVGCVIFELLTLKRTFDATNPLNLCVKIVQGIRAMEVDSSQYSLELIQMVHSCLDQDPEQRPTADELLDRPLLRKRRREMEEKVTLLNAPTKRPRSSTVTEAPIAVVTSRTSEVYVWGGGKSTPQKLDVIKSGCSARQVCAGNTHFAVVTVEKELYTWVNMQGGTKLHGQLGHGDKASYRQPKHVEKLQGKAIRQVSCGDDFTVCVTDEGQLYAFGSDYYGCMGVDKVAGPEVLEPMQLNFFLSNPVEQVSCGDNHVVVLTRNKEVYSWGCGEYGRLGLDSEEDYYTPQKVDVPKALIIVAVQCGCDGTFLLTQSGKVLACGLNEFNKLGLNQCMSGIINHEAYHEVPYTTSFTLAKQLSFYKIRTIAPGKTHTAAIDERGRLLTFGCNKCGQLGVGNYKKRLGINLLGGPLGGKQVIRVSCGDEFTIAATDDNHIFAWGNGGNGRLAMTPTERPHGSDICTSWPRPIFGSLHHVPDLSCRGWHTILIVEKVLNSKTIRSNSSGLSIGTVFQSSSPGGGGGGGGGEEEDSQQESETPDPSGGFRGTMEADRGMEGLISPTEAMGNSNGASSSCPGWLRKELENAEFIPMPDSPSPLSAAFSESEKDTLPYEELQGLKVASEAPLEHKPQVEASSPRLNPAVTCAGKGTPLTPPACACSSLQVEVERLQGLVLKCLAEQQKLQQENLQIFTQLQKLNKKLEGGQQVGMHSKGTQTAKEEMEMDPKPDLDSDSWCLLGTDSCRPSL

Serine/threonine-protein kinase Nek6 (Homo sapiens), sequence (Q9HC98 whole entry): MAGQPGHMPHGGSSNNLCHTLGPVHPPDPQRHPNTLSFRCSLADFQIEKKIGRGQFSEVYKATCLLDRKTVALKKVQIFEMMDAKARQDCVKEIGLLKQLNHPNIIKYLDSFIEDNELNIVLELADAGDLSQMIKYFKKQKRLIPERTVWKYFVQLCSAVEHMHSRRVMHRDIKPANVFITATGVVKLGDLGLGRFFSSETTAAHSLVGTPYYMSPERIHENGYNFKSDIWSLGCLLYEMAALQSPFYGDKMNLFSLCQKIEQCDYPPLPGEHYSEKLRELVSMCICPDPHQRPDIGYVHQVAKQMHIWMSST
Serine/threonine-protein kinase Nek7 (Homo sapiens), sequence (Q8TDX7 whole entry, looked up): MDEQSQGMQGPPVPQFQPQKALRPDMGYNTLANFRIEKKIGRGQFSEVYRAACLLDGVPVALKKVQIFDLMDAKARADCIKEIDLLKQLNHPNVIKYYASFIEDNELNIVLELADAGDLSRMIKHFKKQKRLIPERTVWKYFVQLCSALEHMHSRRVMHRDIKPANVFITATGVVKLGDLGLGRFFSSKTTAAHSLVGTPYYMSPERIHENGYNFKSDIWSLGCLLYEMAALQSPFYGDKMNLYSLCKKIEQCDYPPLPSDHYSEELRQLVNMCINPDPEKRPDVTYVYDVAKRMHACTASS

`CS(=O)(=O)CCNCc1cc(-c2cc3c(Nc4ccc(OCc5cccc(F)c5)c(Cl)c4)ncnc3s2)cs1` gave an inhibition [1] of 4.64%, an inhibition [2] of 3.08% and an inhibition [3] of 5.81%. It also gave an inhibition [4] of 6.26%, an inhibition [5] of 6.31% and an inhibition [6] of 1.2%. For the same compound, the inhibition [7] was 3.03%, the inhibition [8] was 4.02% and the inhibition [9] was 8.5%. It also gave an inhibition [10] of 9.93%.
